Assay results: ChEMBL document CHEMBL4296182, “CO-ADD screening of NIH NCI Diversity Set V”
For part of these data: Potency and affinity values are given separately.

Tests used:
Staphylococcus aureus = test: Antibacterial activity against Staphylococcus aureus MRSA ATCC 43300 (CO-ADD:GP_020); MIC in CAMBH media using NBS plates, by Resazurin F(560/590); assay type: functional; conditions: Concentration 20 uM, ASSAY_TEST Inhibition of Bacterial Growth, detection method Resazurin, Fluorescence (ex560/em590), MEDIA CAMHB, plate type 384well, CORNING #3640, time 18 hr
Acinetobacter baumannii = test: Antibacterial activity against Acinetobacter baumannii ATCC 19606 (CO-ADD:GN_034); MIC in CAMBH media using NBS plates, by Resazurin F(560/590); assay type: functional; conditions: Concentration 20 uM, ASSAY_TEST Inhibition of Bacterial Growth, detection method Resazurin, Fluorescence (ex560/em590), MEDIA CAMHB, plate type 384well, CORNING #3640, time 18 hr
Escherichia coli = test: Antibacterial activity against Escherichia coli ATCC 25922 (CO-ADD:GN_001); MIC in CAMBH media using NBS plates, by Resazurin F(560/590); assay type: functional; conditions: Concentration 20 uM, ASSAY_TEST Inhibition of Bacterial Growth, detection method Resazurin, Fluorescence (ex560/em590), MEDIA CAMHB, plate type 384well, CORNING #3640, time 18 hr
Klebsiella pneumoniae = conditions: Concentration 20 uM; ASSAY_TEST Inhibition of Bacterial Growth; detection method Absorption (OD600); MEDIA CAMHB; plate type 384well; NBS; CORNING #3640; time 18 hr
Candida albicans = conditions: 20 µM
Cryptococcus neoformans = conditions: Concentration 20 uM; ASSAY_TEST Inhibition of Fungal Growth; detection method Resazurin; Absorption (OD600-OD570); plate type 384well; NBS; CORNING #3640

## O=C(Nc1ccccc1)Oc1cccnc1O
Staphylococcus aureus
  Inhibition: 7.3%
Acinetobacter baumannii
  Inhibition: 9.45%
Escherichia coli
  Inhibition: -1.58%
Klebsiella pneumoniae
  Inhibition: 18.58%
Candida albicans
  Inhibition: 5.22%
Cryptococcus neoformans
  Inhibition: -7.26%

## N=C(N)Nc1nc2cc([N+](=O)[O-])ccc2[nH]1
Staphylococcus aureus
  Inhibition: 9.17%
Acinetobacter baumannii
  Inhibition: -6.93%
Escherichia coli
  Inhibition: 5.92%
Klebsiella pneumoniae
  Inhibition: 26.99%
Candida albicans
  Inhibition: -2.1%
Cryptococcus neoformans
  Inhibition: -6.56%

## O=C(O)C1OCC2(CO1)COC(C(=O)O)OC2 (stereo not given)
Staphylococcus aureus
  Inhibition: 10.92%
Acinetobacter baumannii
  Inhibition: -13.06%
Escherichia coli
  Inhibition: 10.47%
Klebsiella pneumoniae
  Inhibition: 3.27%
Candida albicans
  Inhibition: 1.43%
Cryptococcus neoformans
  Inhibition: -1.34%

## Nc1ccc(C(=O)Nc2ccc(Nc3ccncc3)cc2)cc1
Staphylococcus aureus
  Inhibition: -3.72%
Acinetobacter baumannii
  Inhibition: 6.97%
Escherichia coli
  Inhibition: -13.54%
Klebsiella pneumoniae
  Inhibition: 10.04%
Candida albicans
  Inhibition: 2.67%
Cryptococcus neoformans
  Inhibition: -0.31%

## Cc1ccc(Nc2c(O)ncnc2O)cc1C
Staphylococcus aureus
  Inhibition: -23.26%
Acinetobacter baumannii
  Inhibition: -4.13%
Escherichia coli
  Inhibition: -16.23%
Klebsiella pneumoniae
  Inhibition: 1.1%
Candida albicans
  Inhibition: 0.31%
Cryptococcus neoformans
  Inhibition: 16.78%

## CSc1ccc(NC(=O)Nc2cc(C)ccn2)cc1
Staphylococcus aureus
  Inhibition: 4.66%
Acinetobacter baumannii
  Inhibition: -16.85%
Escherichia coli
  Inhibition: 9.5%
Klebsiella pneumoniae
  Inhibition: 13.34%
Candida albicans
  Inhibition: 0.13%
Cryptococcus neoformans
  Inhibition: -8.58%

## Nc1nc(O)c2nn(-c3ccccc3)nc2n1
Staphylococcus aureus
  Inhibition: 7.59%
Acinetobacter baumannii
  Inhibition: -13.43%
Escherichia coli
  Inhibition: 5.48%
Klebsiella pneumoniae
  Inhibition: 0.39%
Candida albicans
  Inhibition: -3.03%
Cryptococcus neoformans
  Inhibition: 29.86%

## O/N=C(/c1ccccc1)c1ccc2c3c(cccc13)CC2
Staphylococcus aureus
  Inhibition: -1.68%
Acinetobacter baumannii
  Inhibition: -12.52%
Escherichia coli
  Inhibition: 6.08%
Klebsiella pneumoniae
  Inhibition: 9.85%
Candida albicans
  Inhibition: 11.2%
Cryptococcus neoformans
  Inhibition: -8.52%

## CCN(c1ccccc1)c1nc(Cl)nc2c1cnn2C
Staphylococcus aureus
  Inhibition: 9.86%
Acinetobacter baumannii
  Inhibition: 12.26%
Escherichia coli
  Inhibition: 4.23%
Klebsiella pneumoniae
  Inhibition: 13.76%
Candida albicans
  Inhibition: 2.54%
Cryptococcus neoformans
  Inhibition: -8.45%

## CCS(=O)(=O)C1C(=O)N(C)C(S(=O)(=O)CC)C(=O)N1C (stereo not given)
Staphylococcus aureus
  Inhibition: 23.63%
Acinetobacter baumannii
  Inhibition: 9.14%
Escherichia coli
  Inhibition: 3.65%
Klebsiella pneumoniae
  Inhibition: 7.03%
Candida albicans
  Inhibition: 1.37%
Cryptococcus neoformans
  Inhibition: -11.73%

## Cc1cc(=O)n2c3c(c4c(cc13)c(CN(C)C)cc(=O)n4C)OC2.Cl
Staphylococcus aureus
  Inhibition: -3.31%
Acinetobacter baumannii
  Inhibition: 19.85%
Escherichia coli
  Inhibition: 6.04%
Klebsiella pneumoniae
  Inhibition: 7.61%
Candida albicans
  Inhibition: -0.27%
Cryptococcus neoformans
  Inhibition: -11%

## CCCCOc1nc2c(c(=O)n(C)c(=O)n2C)n1C
Staphylococcus aureus
  Inhibition: 18.84%
Acinetobacter baumannii
  Inhibition: 14.19%
Escherichia coli
  Inhibition: 18.86%
Klebsiella pneumoniae
  Inhibition: 3.58%
Candida albicans
  Inhibition: 11%
Cryptococcus neoformans
  Inhibition: 10.8%

## O=C(O)Cc1ccc(/N=N/c2c(O)c(C(=O)O)cc3ccccc23)cc1
Staphylococcus aureus
  Inhibition: 6.99%
Acinetobacter baumannii
  Inhibition: 6.89%
Escherichia coli
  Inhibition: 1.22%
Klebsiella pneumoniae
  Inhibition: 11.34%
Candida albicans
  Inhibition: -4.81%
Cryptococcus neoformans
  Inhibition: -5.37%

## Fc1ccc(-c2cc(-c3cccs3)cc(-c3ccccc3)n2)cc1
Staphylococcus aureus
  Inhibition: 2.48%
Acinetobacter baumannii
  Inhibition: 12.33%
Escherichia coli
  Inhibition: -3.88%
Klebsiella pneumoniae
  Inhibition: 7.87%
Candida albicans
  Inhibition: 6.36%
Cryptococcus neoformans
  Inhibition: -7.45%

## CC1=CC(=C2C=CC(=O)C=C2)C=C(C)N1C
Staphylococcus aureus
  Inhibition: 0.37%
Acinetobacter baumannii
  Inhibition: -6.52%
Escherichia coli
  Inhibition: 4.86%
Klebsiella pneumoniae
  Inhibition: -4.58%
Candida albicans
  Inhibition: 4.83%
Cryptococcus neoformans
  Inhibition: -12.1%

## Cc1cc(NC(=O)Nc2cccc3ccccc23)no1
Staphylococcus aureus
  Inhibition: -11.32%
Acinetobacter baumannii
  Inhibition: -7.4%
Escherichia coli
  Inhibition: 9.22%
Klebsiella pneumoniae
  Inhibition: -0.15%
Candida albicans
  Inhibition: 8.31%
Cryptococcus neoformans
  Inhibition: -12.19%

## CCCCNCC1CCCO1 (stereo not given)
Staphylococcus aureus
  Inhibition: 9.4%
Acinetobacter baumannii
  Inhibition: -3.42%
Escherichia coli
  Inhibition: 8.45%
Klebsiella pneumoniae
  Inhibition: 9.23%
Candida albicans
  Inhibition: -0.1%
Cryptococcus neoformans
  Inhibition: -3.66%

## Sc1nc2ccccc2c2ccccc12
Staphylococcus aureus
  Inhibition: -5.22%
Acinetobacter baumannii
  Inhibition: -10.6%
Escherichia coli
  Inhibition: 1.21%
Klebsiella pneumoniae
  Inhibition: 0.71%
Candida albicans
  Inhibition: 24.1%
Cryptococcus neoformans
  Inhibition: 19.7%

## N#C/C(=C\c1ccc[nH]1)C(=O)c1ccccc1
Staphylococcus aureus
  Inhibition: 9.96%
Acinetobacter baumannii
  Inhibition: 7.21%
Escherichia coli
  Inhibition: 0.79%
Klebsiella pneumoniae
  Inhibition: 8.89%
Candida albicans
  Inhibition: 10.3%
Cryptococcus neoformans
  Inhibition: -7.32%

## Nc1n[nH]c(Nc2ccccc2)n1
Staphylococcus aureus
  Inhibition: 19.31%
Acinetobacter baumannii
  Inhibition: 2.24%
Escherichia coli
  Inhibition: 12.19%
Klebsiella pneumoniae
  Inhibition: 2.99%
Candida albicans
  Inhibition: -0.65%
Cryptococcus neoformans
  Inhibition: -7.66%

## CNC(=O)OCN1C(=O)C2CC=CCC2C1=O (stereo not given)
Staphylococcus aureus
  Inhibition: 7.25%
Acinetobacter baumannii
  Inhibition: -15.92%
Escherichia coli
  Inhibition: 10%
Klebsiella pneumoniae
  Inhibition: 2.19%
Candida albicans
  Inhibition: -1.86%
Cryptococcus neoformans
  Inhibition: -13.88%

## CCOC(=O)/C(=N\O)C1=CSC2=NNC(C)(C)N12
Staphylococcus aureus
  Inhibition: 3.63%
Acinetobacter baumannii
  Inhibition: -13.67%
Escherichia coli
  Inhibition: 6.92%
Klebsiella pneumoniae
  Inhibition: 9.3%
Candida albicans
  Inhibition: 5.91%
Cryptococcus neoformans
  Inhibition: -6.65%

## O=C1Nc2ccccc2C1(c1ccc(O)cc1)c1ccc(O)cc1 [OXYPHENISATINE]
Staphylococcus aureus
  Inhibition: 24.64%
Acinetobacter baumannii
  Inhibition: -10.84%
Escherichia coli
  Inhibition: 13.68%
Klebsiella pneumoniae
  Inhibition: 5.85%
Candida albicans
  Inhibition: 2.96%
Cryptococcus neoformans
  Inhibition: -4.24%

## O=C(Nc1ccc(Br)cc1)Nc1ccccc1Cl
Staphylococcus aureus
  Inhibition: 14.34%
Acinetobacter baumannii
  Inhibition: -1.5%
Escherichia coli
  Inhibition: 10.13%
Klebsiella pneumoniae
  Inhibition: 5.62%
Candida albicans
  Inhibition: 1.52%
Cryptococcus neoformans
  Inhibition: -9.14%

## CCOc1ccc2sc(NS(=O)(=O)c3ccc(N)cc3)nc2c1
Staphylococcus aureus
  Inhibition: -6.39%
Acinetobacter baumannii
  Inhibition: -10.5%
Escherichia coli
  Inhibition: 7.14%
Klebsiella pneumoniae
  Inhibition: 12.93%
Candida albicans
  Inhibition: 4%
Cryptococcus neoformans
  Inhibition: -12.92%
